PubChem BioAssay AID1259415 (National Center for Advancing Translational Sciences (NCATS), 2018)
Screen size: about 410,000 compounds; about 18,000 (4.4%) were called active. Another 7% or so got no clear call; they are omitted. The sample as a whole holds a higher share of actives than the screen did. A number with no mark means an inactive call. Cut-off read from the data, not from the text of the source: active = activity change below about -60%; inconclusive = no clear call, values can overlap the other calls; inactive = above about -39%.

Assay: qHTS Assay for inhibitors of the human cytomegalovirus (HCMV)
Conditions: HFF cells, HCMV-luciferase reporter, 72 h; at 57.5 µM; stronger effect = lower value
From the text: NCGC Assay Overview: Infection with human cytomegalovirus (HCMV) continues to pose significant threats for pregnant women and immunocompromised hosts. HCMV causes serious morbidity and mortality in transplant recipients, and congenital HCMV is the leading infectious cause of mental retardation and deafness in children. In the 1990s, the annual costs associated with the disease burden of congenital CMV were estimated at around $2 billion. A HCMV vaccine is not available yet and HCMV therapies result in intolerable side effects and emergence of drug resistant viruses. […] Towards this goal we have developed and characterized a luciferase HCMV reporter that was initially used in 96 well plates and then optimized to 1536-well plates for utilization in screening of the MLSMR collection, the NGCG diversity collection and the NCGC Pharmaceutical Collection of approved and investigational drugs.
NCGC Assay Protocol Summary:
This is a cell-based assay for HCMV inhibition in HFFs cells. The screening used 2 compound doses and the HCMV-luciferase at MOI of 1 PFU/cell. Cells were treated and infected with HCMV. At 72 h post infection cell lysates were collected and luciferase activity was determined using the Glomax-Multi + Detection System (Promega, Madison, WI). Data were normalized to the controls for basal activity (buffer only) and known HCMV inhibitors Salinmoycin.
1536-well assay protocol for the assay:
(1) Add 3 ul CMV/HFF cell culture. 1000 cells/well in DMEM nirmal media.
(2) Incubate 16 hr at 37C.
(3) Add 23 nl control compound, 10uM of Salinomycin.
(4) Add 23 nl compounds in DMSO solution.
(5) Add 3 ul CMV suspension. Final 1 puf/ul, Virus stock 2000pfu/ul
(6) Incubate 72 hrs at 37C.
(7) Add 4 ul OneGlo Luc Reagent.
(8) Incubate 5 min at room temperature.
% is set by controls: 0 for no effect and ±100 for the full control effect.

Row | SMILES | activity change, negative = inhibition
1 | Cc1cc2nc(NC(=O)c3ccc(S(=O)(=O)N4CCOCC4)cc3)sc2cc1C | 3.59%
2 | COc1cc(C2C(C(=O)Nc3ccc(F)cc3)=C(C)Nc3nc(CCCO)nn32)cc(OC)c1OC (stereo not given) | 8.48%
3 | S=C(Nc1ccc2c(c1)OCO2)N1CCCC1 | 17.6%
4 | COc1ccccc1N1CCN(c2ncnc3onc(-c4ccc(F)cc4)c23)CC1 | -11.8%
5 | O=C(NC1CC(=O)N(c2ccc(F)cc2)C1)c1cccs1 (stereo not given) | 70.7%
6 | COc1ccc(C)cc1N(CC(=O)N1CCC(C)CC1)S(=O)(=O)c1ccc(C)cc1 | -13.7%
7 | COc1ccccc1/C=C/c1nc(C#N)c(NC(C)c2ccccc2)o1 (stereo not given) | 81.4%
8 | CCc1nn(CCCC(=O)NCc2ccccc2OC)c(=O)c2cc3occc3n12 | 0.686%
9 | N#C/C(=C\c1cccc(F)c1)c1nc(-c2cc3c(ccc4ccccc43)oc2=O)cs1 | 1.4%
10 | COc1ccccc1/C=C1\SC(=O)N(CCC(=O)N(C)C2CCS(=O)(=O)C2)C1=O (stereo not given) | -7.61%
11 | COc1cccc(OCCOc2cccc(/C=N/n3cnnc3)c2)c1 | 27%
12 | CCN(CC)CCn1c(=S)[nH]c2ncccc2c1=O | -27.4%
13 | COc1cc(CNCCSc2nnnn2C)ccc1OCc1ccc(Cl)cc1Cl | -13.2%
14 | O=C(NCc1ccco1)O[C@H]1CC[C@@]23CCCN2C(=O)CCC[C@H]3[C@H]1Cc1ccccc1 | 13.9%
15 | CCN1CCC(O)(/C=C/c2ccc(C)cc2)C(C(=O)/C=C/c2ccc(C)cc2)C1 (stereo not given) | -101% (active)
16 | Cc1cccc(Nc2cc(C)nc(-n3nc(C)cc3C)n2)c1 | -83.8% (active)
17 | COc1ccc(-n2nc3c(c2NC(=O)c2ccc(N4C(=O)CCC4=O)cc2)CSC3)cc1 | 0%
18 | CN(C)Cc1c(O)ccc2c(=O)c(-c3ccccc3Cl)coc12 | 14.6%
19 | CCOc1ccc(NC(=O)c2cnn(-c3ccccc3)c2-n2cccc2)cc1 | -19.9%
20 | COc1ccc2c(c1)Cc1sc(NC(=O)c3ccccc3Br)nc1-2 | -70.4% (active)
21 | COC(=O)c1c(-c2ccsc2)oc2ccc(-c3cc(OC)c(OC)c(OC)c3)cc12 | 8.37%
22 | CC(C)CC1NC(=O)c2cc(Cl)ccc2-n2c1nc1ccccc1c2=O (stereo not given) | -99.6% (active)
23 | CC(=O)Nc1ccc(Nc2nc3c(S(=O)(=O)c4ccc(C)c(C)c4)nnn3c3ccccc23)cc1 | -35.4%

Row | SMILES | activity change, negative = inhibition
24 | Cc1ccc2cccc(NC(=O)C(C)Oc3ccc(C)c(C)c3)c2n1 (stereo not given) | -3.68%
25 | Cc1ccc(NS(=O)(=O)c2ccc3c(c2)CC(=O)N3)cc1Cl | 7.34%
26 | COc1ccc(OC)c(CNC(=O)Cn2nc(C)c3c(C)n(-c4ccccc4)nc3c2=O)c1 | -18.6%
27 | COc1ccc(C(=O)NC(=S)NNC(=O)CCc2ccccc2)cc1 | -85.4% (active)
28 | CSc1nc2ccc(S(=O)(=O)N3CCc4ccccc43)cc2s1 | -81.9% (active)
29 | CCN(CC)S(=O)(=O)c1ccc(NC(=O)c2cccnc2Cl)c(NC(=O)c2cccnc2Cl)c1 | -100% (active)
30 | CCC(C)(C)NC(=O)CN(Cc1cccs1)C(=O)CNS(=O)(=O)c1ccc(F)cc1 | -8.36%
31 | COc1cccc(NC(=O)COC(=O)c2ccc3ccccc3n2)c1 | 78.4%
32 | Cc1nc(/N=C(\N)NC(=O)NC2CCCCC2)nc2ccccc12 | -84.3% (active)
33 | CCOC(=O)c1sc(/N=C/C2=C(O)CC(C)(C)CC2=O)c(C(=O)OCC)c1C | -33.1%
34 | CCc1nc2cccnc2n1-c1ccc(CC(=O)Nc2c(C)cccc2C)cc1 | 0%
35 | CC(C)Cn1c(C2CC(=O)N(c3ccccc3Cl)C2)nc2ccccc21 (stereo not given) | -19.6%
36 | CCCC(NCC(=O)Nc1ccccc1C(=O)NC1CC1)c1ccccc1 (stereo not given) | -16.1%
37 | O=C(CSc1nnc(N2CCOCC2)n1-c1cccc(F)c1)N1CCN(c2ccccn2)CC1 | -18.8%
38 | O=C(CCOc1ccccc1)N(Cc1cccnc1)c1nc2ccc(Cl)cc2s1 | -5.41%
39 | COc1cccc(CN2CCc3nc(SCC(=O)Nc4ccccc4)[nH]c(=O)c3C2)c1 | 4.11%
40 | CCOC(=O)c1c(C)[nH]c(C)c1S(=O)(=O)NCC(=O)NCc1cccc(C)c1 | -20.2%
41 | Cc1c(NC(=O)C(C)Oc2cccc(Cl)c2)c(=O)n(-c2ccccc2)n1C (stereo not given) | -25%
42 | COC(=O)c1ccccc1NC(=O)c1cncc(Br)c1 | -30.4%
43 | COc1ccc(N2C(=O)CSC23C(=O)N(Cc2cccc(F)c2)c2ccccc23)cc1Cl (stereo not given) | -38.5%
44 | CCc1c(C)nc2c(-c3ccccc3)c(C)nn2c1Nc1ccc(NC(C)=O)cc1 | -66.5% (active)
45 | CC1(C)CC(=O)C=C(c2ccc(Cl)c(C(F)(F)F)c2)C1 | -4.75%
46 | COc1ccc(C(=O)NN2C(=O)C3C(c4ccccc4)C=CC(c4ccccc4)C3C2=O)cc1 (stereo not given) | -63% (active)

Row | SMILES | activity change, negative = inhibition
47 | CCOc1ccccc1C(=O)Nc1ccc2c(c1)N(C)C(=O)c1ccccc1S2 | 5.48%
48 | CCOc1ccc(CCNC(=O)c2cc3c(=O)n(C)c4ccccc4c3n2C)cc1 | -15.3%
49 | CCOC(=O)c1c(C)oc2nc(C)nc(N(CC(C)C)CC(C)C)c12 | -31.4%
50 | COc1ccc(CCNc2nc(-c3ccc(F)cc3)cc(C(F)(F)F)n2)cc1OC | -24.7%
51 | COc1ccccc1NC(=O)CN1C(=O)c2ccccc2Sc2ccc(C(=O)N3CCCC3)cc21 | 14.4%
52 | Cc1cc(C)c(S(=O)(=O)NN=C2c3ccccc3[C@H]3Cc4csc[n+]4[C@@H]23)c(C)c1 | -27.2%
53 | Cc1nn(-c2ccccc2)c(Cl)c1/C=N/NC(=O)c1nn(C)cc1[N+](=O)[O-] | -99% (active)
54 | COc1ccc(C(=O)Nc2ccc(-n3nncc3-c3ccccc3)cc2)cc1OC | -6.64%
55 | Cc1oc2c(c1C(=O)N1CCOCC1)C(=O)c1ccccc1C2=O | -101% (active)
56 | COc1ccc(CCn2c(=N)c(C(=O)NCc3ccco3)cc3c(=O)n4cccc(C)c4nc32)cc1 | -83.4% (active)
57 | O=C(Nc1c(-c2ccc(F)cc2)nc2ccccn12)c1cccc(F)c1 | -69.4% (active)
58 | CCOc1ccc(NC(=O)Cn2c(=O)n(CCCC(=O)NCc3ccc4c(c3)OCO4)c(=O)c3ccccc32)cc1 | 22.9%
59 | CC(C)(C)C1CCC(C(=O)Nc2cccnc2)CC1 (stereo not given) | -93.5% (active)
60 | O=C(C1CCC(Cn2c(=O)c3sccc3n(Cc3ccccc3F)c2=O)CC1)N1CCCCC1 (stereo not given) | 3.01%
61 | CC1CC(C)CN(C(=O)CSc2nnc(CSc3ncccn3)n2C)C1 (stereo not given) | -15.8%
62 | Cc1noc(C)c1CSCC(=O)N(CCC(C)C)c1c(N)n(Cc2ccccc2)c(=O)[nH]c1=O | 4.61%
63 | COc1cc2c(C(=O)N(C)c3cc(Cl)ccc3OC)cn(C)c(=O)c2cc1OC | -37.5%
64 | COc1ccccc1N1CCN(CC(=O)Nc2ccnn2C2CCCC2)CC1 | -12%
65 | COc1ccccc1CNc1ccc(-c2nc(-c3ccccc3C)no2)cc1[N+](=O)[O-] | 3.35%
66 | CC1(C)CC2CC(C)(CN2c2ncnc3ccc(Br)cc23)C1 (stereo not given) | -62.4% (active)
67 | CCc1ccc(CNC(=O)c2cc3c(=O)n(CC)c4ccccc4c3s2)cc1 | -16.1%
68 | O=c1cc(CSc2ccccn2)nc(N2CCN(c3ccccc3)CC2)[nH]1 | 15.5%
69 | COC(=O)c1ccc2c(c1)S(=O)(=O)NC2C (stereo not given) | 24.6%

Row | SMILES | activity change, negative = inhibition
70 | Cc1ccc(Nc2ccc3cc(S(=O)(=O)N4CCCCC4)ccc3n2)cc1F | -90.2% (active)
71 | CC1=C[C@H]2Cc3cc(C)cc(C)c3S(=O)(=O)[C@@H]2C=C1 | -67.4% (active)
72 | CCC(=O)N1N=C(c2ccc(OC)cc2)CC1c1cn(-c2ccccc2)nc1-c1cccs1 (stereo not given) | -16.7%
73 | COc1ccccc1-c1ccc([C@@H]2C[C@H]3[C@H](CON3C)CN2S(=O)(=O)c2cc(Cl)cc(Cl)c2)cc1 | 8.41%
74 | Cc1cc(C)nc(NC(=O)Nc2ccccc2C(F)(F)F)n1 | -62.1% (active)
75 | CC(C)c1ccc(NS(=O)(=O)c2ccc3[nH]cc(C(=O)NC4CCCC4)c(=O)c3c2)cc1 | 9.04%
76 | Cc1cc(NC(=O)C(C)SCC(=O)Nc2cccc(S(=O)(=O)N3CCCCCC3)c2)no1 (stereo not given) | -103% (active)
77 | O=C(COc1cc(Cl)c(Cl)cc1Cl)NC(=O)NC1CCCC1 | 65.3%
78 | Cc1ccc(Cl)cc1NC(=O)C(C)n1nnc2sc(-c3ccccc3)cc2c1=O (stereo not given) | 17.8%
79 | CCn1cc(C(=O)OCC(=O)Nc2cc(C)cc(C)c2)c(=O)c2ccc(C)nc21 | -39.2%
80 | CN(CC(=O)Nc1ccccc1C(F)(F)F)C(=O)Cc1ccccc1F | -12.2%
81 | COC(=O)c1c(NC(=O)C(C)Oc2ccc(Cl)c(C)c2)sc(C)c1C (stereo not given) | 24.4%
82 | CCN(CC)S(=O)(=O)c1ccc2c(c1)c(=O)c(C(=O)N1CCN(c3cccc(Cl)c3)CC1)cn2C | 11.7%
83 | O=C(NC1CCCC1)C(c1ccco1)N(C(=O)c1csnn1)c1ccccc1 (stereo not given) | 13.9%
84 | Cc1cccc(N2CCN(C(=O)c3cc4c(=O)oc5ccccc5c4s3)CC2C)c1 (stereo not given) | 1.15%
85 | Cc1ccc(CCNC(=O)CN2C(=O)CSc3ccc(S(=O)(=O)N4CCOCC4)cc32)cc1 | -26.9%
86 | CCc1cnc2c(c1SCC(=O)c1ccccc1)c(=O)n(C)c(=O)n2C | -3.48%
87 | CC1CCCN(c2csc3ccc(F)cc3c2=O)C1 (stereo not given) | 20.9%
88 | Cc1ccc(CN(C(=O)c2ccccc2[N+](=O)[O-])c2ccccn2)cc1 | 3.28%
89 | COc1ccc(-c2[nH]c3c(c2-c2c(-n4cccc4)n(C)c(=O)n(C)c2=O)c(=O)n(C)c(=O)n3C)cc1 | 12.5%
90 | CC(C)(C)c1ccc(S(=O)(=O)Nc2ccc(O)c(Sc3nc4ccccc4s3)c2)cc1 | -13.2%
